According to PubChem BioAssay:
The source made the active and inactive calls. Unless noted, the rule behind the calls is not given here.

How the values were obtained:
[1] = anti-His antibody binders, primary screen, artefact control for SMM control protein annotation, biochemical, small-molecule microarray, 635 nm fluorescence (AID 1128); details: anti-His Alexa647 antibody binding, higher = more signal;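 note: score merges feature fluorescence with signal-to-noise for each printed compound spot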
[2] = tested on: Human papillomavirus type 1a E7 protein (residues 1-88); test: HPV1a E7 small-molecule binders, primary screen, biochemical, small-molecule microarray, residues 1-88, 635 nm (AID 1129); details: small-molecule microarray binding, fluorescence 635 nm; higher = more signal
[3] = biological target: Focal adhesion kinase 1 (Homo sapiens) (UniProt Q05397); test: small-molecule microarray binders of FAK, primary screen, biochemical, 635/667 nm fluorescence, BSA, DTT (AID 1130); details: PTK2 binding, 635 nm fluorescence, higher = more signal;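 note: composite of spot emission at 667 nm and signal to noise over triplicate slides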
[4] = tested on: Fibrinogen (Alexa647-labelled); test: fibrinogen binders on compound microarrays, profiling panel, artefact control for SMM control-protein annotation, biochemical, small-molecule microarray, 635/667 nm fluorescence (AID 1131); details: fibrinogen-A647 binding fluorescence, higher = more signal;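 note: z-score merges 667 nm fluorescence with per-spot signal-to-noise over triplicate slides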
[5] = biological target: Follistatin (Homo sapiens) (UniProt P19883); test: follistatin binders on small-molecule microarrays, primary screen, biochemical, small-molecule microarray, 635/667 nm fluorescence (AID 1132); details: FST binding, 635 nm fluorescence, higher = more signal
[6] = biological target: Fibroblast growth factor 2 (Homo sapiens) (UniProt P09038); test: FGF2 binders on small-molecule microarrays, primary screen, biochemical, small-molecule microarray, 635/667 nm fluorescence (AID 1133); details: small-molecule microarray binding, FGF2, fluorescence 635/667; higher = more signal
[7] = mitochondrial membrane potential change in A549 cells, profiling panel, cell-based, JC-1 fluorescence, basal, 24 h, 100 nL (AID 1138); details: higher = more signal;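 note: A549 lung adenocarcinoma cells under basal conditions with no added stimulus; test concentration not given here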
Lefty1 = Lefty1 binders on small-molecule microarrays, primary screen, biochemical, small-molecule microarray, 635/667 nm fluorescence (AID 1139); details: small-molecule microarray binding, fluorescence 635/667; higher = more signal
[8] = tested on: wheat germ agglutinin (Triticum aestivum), Alexa647-labelled; test: wheat germ agglutinin binders on compound microarrays, profiling panel, artefact control for SMM control-protein annotation, biochemical, small-molecule microarray, 635/667 nm fluorescence (AID 1140); details: WGA-A647 binding, 635 nm fluorescence, higher = more signal;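 note: score merges 667 nm feature emission with signal to noise over triplicate slides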
[9] = biological target: Luciferin 4-monooxygenase (Photinus pyralis) (UniProt P08659); test: firefly luciferase enzyme inhibitors, primary screen, biochemical, luminescence, purified enzyme, 2006 set (AID 1141); details: SteadyGlo luminescence, 30 min, higher = more signal, called active from +8 up or from −8 down;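 note: cell-free assay with purified firefly luciferase at 100 ng per well in PBS; test concentration not given here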
[10] = tested on: Wnt5a (protein binding on small-molecule microarray); test: Wnt5a binders on small-molecule microarray, primary screen, biophysical, 635/667 nm fluorescence (AID 1142); details: 635 nm fluorescence, higher = more signal;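 note: fluorescence read at 667 nm with signal to noise per printed feature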
[11] = cell viability in Huh7 cells, primary screen, cytotoxicity control for HCV replication inhibitor project, CellTiter-Glo luminescence, basal, 48 h (AID 1143); details: Huh7 HCV replicon, higher = more signal, called active from +8 up or from −8 down;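 note: Huh7 hepatoma cells carrying a hepatitis C replication reporter with no stimulus; test concentration not given here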
[12] = P. aeruginosa biofilm formation inhibitors, primary screen, PAO1 strain, BacTiter-Glo luminescence, LB-PBS (AID 1144); details: 12 h, higher = more signal
[13] = CREB reporter modulators without forskolin, primary screen, cell-based, PC12, CRE-LacZ reporter, unstimulated (AID 1145); details: no forskolin, luminescence, 4.5 h, higher = more signal, called active from +8 up or from −8 down
[14] = CREB reporter modulators under forskolin, primary screen, cell-based, PC12, CRE-LacZ reporter, forskolin-stimulated (AID 1146); details: luminescence, 4.5 h, higher = more signal, called active from +8 up or from −8 down;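 note: PC12 cells with 6xCRE LacZ reporter stimulated by forskolin 10 µM; beta-galactosidase reporter signal reflecting CREB driven transcription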
[15] = biological target: Streptavidin (Streptomyces avidinii) (UniProt P22629); test: streptavidin binders on small-molecule microarray, primary screen, artefact control for SMM compound annotation, biophysical, 635/667 nm fluorescence (AID 1147); details: streptavidin binding, higher = more signal;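 note: signal reflects streptavidin binding to arrayed compounds as a control protein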
[16] = small-molecule binders of probe aInhba, primary screen, biochemical, small-molecule microarray, 635/667 nm fluorescence (AID 1148); details: higher = more signal;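 note: score merges 667nm spot fluorescence with signal-to-noise for antibody binding to printed compounds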
Torsin-1A (Homo sapiens) [17] = biological target: Torsin-1A (Homo sapiens) (UniProt O14656); test: torsin A binders from cell lysate, primary screen, small-molecule microarray, wild-type, 635/667 nm (AID 1149); details: COS7 hTOR1A-WT lysate, 635 nm fluorescence, higher = more signal
Torsin-1A (Homo sapiens) [18] = biological target: Torsin-1A (Homo sapiens) (UniProt O14656); test: small-molecule binders of mutant TOR1A in lysate, primary screen, cell lysate, small-molecule microarray, COS7 lysate, 635/667 nm fluorescence (AID 1150); details: COS7 hTOR1A mutant lysate, 635 nm fluorescence, higher = more signal;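 note: score pools 667 nm emission and signal to noise measuring lysate protein binding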
[19] = tested on: Sonic hedgehog protein (Shh); test: small-molecule binders of Shh protein, primary screen, biochemical, small-molecule microarray, 635/667 nm fluorescence (AID 1151); details: small-molecule microarray binding, 635 nm fluorescence; higher = more signal;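 note: Shh protein binding to compounds spotted on small-molecule microarray slides; score combines spot fluorescence intensity with signal-to-noise across triplicate slides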

Sequence of Focal adhesion kinase 1 (Homo sapiens) (Q05397 whole entry, looked up): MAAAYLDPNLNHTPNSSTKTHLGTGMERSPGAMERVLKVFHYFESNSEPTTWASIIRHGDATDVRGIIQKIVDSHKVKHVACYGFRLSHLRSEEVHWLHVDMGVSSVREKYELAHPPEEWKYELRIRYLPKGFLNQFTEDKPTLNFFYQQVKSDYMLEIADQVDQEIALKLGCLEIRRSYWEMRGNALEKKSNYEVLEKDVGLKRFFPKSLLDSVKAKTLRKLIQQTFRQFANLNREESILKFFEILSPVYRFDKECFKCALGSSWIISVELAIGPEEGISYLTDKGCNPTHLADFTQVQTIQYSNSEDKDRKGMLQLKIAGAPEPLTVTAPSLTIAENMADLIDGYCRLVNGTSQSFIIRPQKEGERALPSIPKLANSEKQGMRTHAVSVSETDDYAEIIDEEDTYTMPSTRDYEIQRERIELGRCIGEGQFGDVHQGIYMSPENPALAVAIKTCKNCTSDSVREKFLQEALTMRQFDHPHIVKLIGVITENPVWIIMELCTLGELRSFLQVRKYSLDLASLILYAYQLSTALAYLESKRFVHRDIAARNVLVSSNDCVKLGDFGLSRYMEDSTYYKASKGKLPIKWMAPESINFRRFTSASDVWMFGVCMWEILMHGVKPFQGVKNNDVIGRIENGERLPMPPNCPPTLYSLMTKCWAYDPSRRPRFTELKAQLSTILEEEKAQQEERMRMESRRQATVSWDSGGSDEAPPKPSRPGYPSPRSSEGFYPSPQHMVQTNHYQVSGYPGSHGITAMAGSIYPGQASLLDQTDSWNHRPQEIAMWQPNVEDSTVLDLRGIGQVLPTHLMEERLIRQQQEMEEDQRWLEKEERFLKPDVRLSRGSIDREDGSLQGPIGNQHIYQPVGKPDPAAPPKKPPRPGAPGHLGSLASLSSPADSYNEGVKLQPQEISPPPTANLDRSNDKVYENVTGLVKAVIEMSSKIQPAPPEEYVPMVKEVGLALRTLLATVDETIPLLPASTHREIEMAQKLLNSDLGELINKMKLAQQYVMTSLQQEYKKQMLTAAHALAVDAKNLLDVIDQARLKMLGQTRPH
Sequence of Torsin-1A (Homo sapiens) (O14656 whole entry, looked up): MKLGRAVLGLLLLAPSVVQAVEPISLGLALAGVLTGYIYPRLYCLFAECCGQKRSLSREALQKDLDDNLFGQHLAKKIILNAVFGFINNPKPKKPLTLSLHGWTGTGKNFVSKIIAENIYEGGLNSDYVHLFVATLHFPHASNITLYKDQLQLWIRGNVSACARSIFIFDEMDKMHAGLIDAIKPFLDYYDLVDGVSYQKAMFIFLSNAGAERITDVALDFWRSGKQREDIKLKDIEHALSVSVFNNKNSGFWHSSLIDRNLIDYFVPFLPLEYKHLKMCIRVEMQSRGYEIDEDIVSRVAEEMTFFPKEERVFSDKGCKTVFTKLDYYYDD
Sequence of Luciferin 4-monooxygenase (Photinus pyralis) (P08659 whole entry, looked up): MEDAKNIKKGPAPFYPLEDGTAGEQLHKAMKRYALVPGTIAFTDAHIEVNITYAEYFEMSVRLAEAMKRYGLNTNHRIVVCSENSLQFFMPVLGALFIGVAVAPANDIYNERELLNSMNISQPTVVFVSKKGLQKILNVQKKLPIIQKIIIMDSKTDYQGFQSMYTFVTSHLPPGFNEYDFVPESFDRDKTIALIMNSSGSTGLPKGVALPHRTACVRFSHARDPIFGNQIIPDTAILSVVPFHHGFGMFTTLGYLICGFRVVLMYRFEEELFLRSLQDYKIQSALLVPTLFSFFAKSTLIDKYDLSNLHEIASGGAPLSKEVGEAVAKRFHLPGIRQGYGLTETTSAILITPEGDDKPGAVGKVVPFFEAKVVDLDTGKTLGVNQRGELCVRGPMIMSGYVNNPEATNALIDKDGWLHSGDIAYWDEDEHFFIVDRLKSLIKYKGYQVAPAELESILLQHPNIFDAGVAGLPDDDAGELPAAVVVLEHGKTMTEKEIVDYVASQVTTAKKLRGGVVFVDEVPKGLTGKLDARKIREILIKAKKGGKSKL
Sequence of Fibroblast growth factor 2 (Homo sapiens) (P09038 whole entry, looked up): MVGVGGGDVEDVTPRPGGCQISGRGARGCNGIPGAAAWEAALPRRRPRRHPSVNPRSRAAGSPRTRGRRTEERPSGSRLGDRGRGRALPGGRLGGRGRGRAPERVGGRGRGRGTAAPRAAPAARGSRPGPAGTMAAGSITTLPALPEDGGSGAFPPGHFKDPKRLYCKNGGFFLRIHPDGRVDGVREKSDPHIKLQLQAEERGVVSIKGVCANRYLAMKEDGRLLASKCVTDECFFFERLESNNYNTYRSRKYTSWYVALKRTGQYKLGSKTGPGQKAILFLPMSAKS
Sequence of Streptavidin (Streptomyces avidinii) (P22629 whole entry, looked up): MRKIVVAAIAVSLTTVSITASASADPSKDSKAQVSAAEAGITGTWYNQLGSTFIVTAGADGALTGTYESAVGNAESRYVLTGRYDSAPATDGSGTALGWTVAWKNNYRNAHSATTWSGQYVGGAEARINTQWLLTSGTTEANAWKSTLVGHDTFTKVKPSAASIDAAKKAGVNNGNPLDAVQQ
Sequence of Follistatin (Homo sapiens) (P19883 whole entry, looked up): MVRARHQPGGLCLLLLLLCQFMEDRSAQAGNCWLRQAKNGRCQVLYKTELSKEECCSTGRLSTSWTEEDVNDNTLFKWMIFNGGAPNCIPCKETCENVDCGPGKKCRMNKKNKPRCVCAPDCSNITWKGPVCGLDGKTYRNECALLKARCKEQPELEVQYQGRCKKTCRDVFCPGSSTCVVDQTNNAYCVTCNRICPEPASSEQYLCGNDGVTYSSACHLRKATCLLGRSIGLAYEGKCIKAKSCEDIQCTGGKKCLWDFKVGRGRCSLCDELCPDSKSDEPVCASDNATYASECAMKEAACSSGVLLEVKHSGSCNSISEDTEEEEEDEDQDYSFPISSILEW

Compound	composite z-score [1]	composite z-score [2]	composite z-score [3]	composite z-score [4]	composite z-score [5]	composite z-score [6]	z-score [7]	composite z-score (Lefty1)	composite z-score [8]	z-score [9]	composite z-score [10]	z-score [11]	z-score [12]	z-score [13]	z-score [14]	composite z-score [15]	composite z-score [16]	composite z-score (Torsin-1A (Homo sapiens) [17])	composite z-score (Torsin-1A (Homo sapiens) [18])	composite z-score [19]
C=CCOC(=O)[C@H]1[C@@H]2C(=O)O[C@@H](c3ccccc3)[C@@H](c3ccccc3)N2[C@@H](c2ccc(OCCOC(=O)[C@@H]3C[C@@H]4C(=O)N[C@@H](Cc5ccccc5)C(=O)N4[C@@H]3c3ccc(O)cc3)cc2)[C@]12C(=O)Nc1ccc(I)cc12	1.15	1.15	0.307	-0.0558	1.4	1.25	-1.28	0.924	0.0495	-0.409 (inactive)	0.305	-0.268 (inactive)	0.0872 (inactive)	0.81 (inactive)	0.695 (inactive)	0.387	0.124	-0.305	0.237	1.93
CCCN1C(=O)[C@@]2(c3ccc([N+](=O)[O-])cc3)CC(=O)N(C3CCCCC3)[C@@H]2c2ccc(CO)cc21	0.993	-0.281	0.584	-0.138	1.2	1.08	-0.755	0.466	0.198	0.289 (inactive)	0.0899	0.677 (inactive)	-0.0723 (inactive)	0.389 (inactive)	-0.131 (inactive)	-0.397	-0.168	0.515	-0.187	1.08
CCCC=C(CCC)[C@@H](NC(=O)c1ccc(C(=O)OC)cc1)c1ccc(C(=O)OC)cc1	-0.202	0.33	0.723	0.146	0.0388	-1.47	-0.699	-0.799	0.315	1.3 (inactive)	0.41	-2.2 (inactive)	0.668 (inactive)	1.53 (inactive)	1.06 (inactive)	0.239	0.18	-0.266	-0.415	-1.35
C[C@H]1C2[C@H](Cc3ccccc3)NC(=O)[C@]23C(=O)N[C@@H](Cc2ccccc2)C(=O)N2CCC[C@H]2C(=O)NC/C=C/CC/C=C/C3[C@@H]2O[C@]12C (stereo not given in full)	0.196	0.965	-0.153	0.596	0.925	0.359	0.974	0.754	0.0255	0.527 (inactive)	0.241	-2.38 (inactive)	-0.165 (inactive)	0.941 (inactive)	-0.688 (inactive)	-0.423	-0.0986	-0.0723	0.49	0.975
[N-]=[N+]=NCc1ccccc1[C@H]1OC(c2ccc(OCCCO)cc2)=N[C@@]1(Cc1ccccc1N=[N+]=[N-])C(=O)O	2.02	1.2	1.03	0.899	1.21	0.134	-0.0184	0.0929	1.23	-4.21 (inactive)	0.322	-1.16 (inactive)	0.159 (inactive)	-0.137 (inactive)	-0.763 (inactive)	1.55	0.147	0.136	0.691	-0.141
